This passage reports Potency results from PubChem BioAssay (Tox21).

Records with an inconclusive call do not appear. Entries that show only a call come without a potency. Calls of active or inactive are those of the source. Calls follow the shape of the dose curve; as a rule, active = well fitted inhibition curve with a large enough effect in the repeat runs; inconclusive = weak or mixed curves; inactive = no such curve, though single readings can be large or run the other way.
Potency is read from the fitted curve at half-maximal effect.

Cytochrome P450 2C19 (Homo sapiens), sequence (P33261 whole entry, looked up): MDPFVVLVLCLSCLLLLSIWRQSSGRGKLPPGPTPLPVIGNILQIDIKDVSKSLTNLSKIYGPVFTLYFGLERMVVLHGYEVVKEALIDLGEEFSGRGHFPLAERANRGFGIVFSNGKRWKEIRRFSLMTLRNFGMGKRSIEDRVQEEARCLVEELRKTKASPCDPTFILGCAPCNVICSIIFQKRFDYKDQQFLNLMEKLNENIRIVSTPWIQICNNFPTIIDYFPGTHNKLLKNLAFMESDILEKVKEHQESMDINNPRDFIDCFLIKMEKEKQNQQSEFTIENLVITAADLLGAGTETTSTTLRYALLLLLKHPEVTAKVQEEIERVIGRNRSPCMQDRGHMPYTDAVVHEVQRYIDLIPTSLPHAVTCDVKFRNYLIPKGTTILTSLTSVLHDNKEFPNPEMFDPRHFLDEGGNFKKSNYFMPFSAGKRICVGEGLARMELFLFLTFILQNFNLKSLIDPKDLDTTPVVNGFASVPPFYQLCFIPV

The assay has as its target Cytochrome P450 2C19 (Homo sapiens) (UniProt P33261). In words: Cytochrome P450 Family 2 Subfamily C Member 19 (CYP2C19) small molecule antagonists: luciferase reporter qHTS assay (AID 1671197). Also: nearly all actives have a fitted effect of over 65% in size. As to conditions: P450-Glo CYP2C19 enzyme, luciferin luminescence, 1 h; series mostly up to 115 µM. Put shortly:
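P450-Glo CYP2C19 system: enzyme-substrate mix with compound 10 min at room temperature, then NADPH regeneration solution, 1 h at 37C. Proluciferin-to-luciferin conversion detected by luminescence after 20 min with detection reagent; ketoconazole as positive control.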
Turning to `CC(C)CCC(=O)CCC(C)C`, the Potency result is “inactive”.

`Cc1cccc(C(=O)O)c1[N+](=O)[O-]`: the Potency entry is “inactive”.

Regarding `CCCCCC(=O)OCC`, the Potency result was “inactive”.

For `C[C@H](CCC(=O)NCC(=O)O)[C@H]1CC[C@H]2[C@@H]3[C@H](O)C[C@@H]4C[C@H](O)CC[C@]4(C)[C@H]3C[C@H](O)[C@]12C`, the Potency result was “inactive”.

`CC(C)CCCCCCOC(=O)C1CCCCC1C(=O)OCCCCCCC(C)C` (stereo unspecified): the Potency result was “inactive”.

As to `CC(C)=CC(C)(C)C`, the Potency entry was “inactive”.

As for `COCCOCCOCCOC`, the Potency result is “inactive”.

Consider `O=C(O)C(=O)Nc1cccc(-c2nn[nH]n2)c1`, for which the Potency entry was “inactive”.

As for `CCN(CCO)c1cccc(C)c1`, the Potency was 35.6 µM (active).

Take `COC(/C=C(\C)CCC=C(C)C)OC`: the Potency result was “inactive”.

`CCCCC(CC)COC(=O)c1ccccc1` (stereo unspecified): the Potency entry is “inactive”.

In the case of `CCCOC(=O)CCCCC(=O)OCCC`, the Potency is 20 µM (active).

For `CC(Cl)COP(=O)(OCC(C)Cl)OCC(C)Cl` (stereo unspecified), the Potency is 19.9 µM (active).

Consider `CCCCC(CC)C(=O)OC(C)C` (stereo unspecified), for which the Potency result was “inactive”.

Take `O=C(O)c1ccc(OCCN2CCCCC2)cc1`: the Potency entry is “inactive”.

`CCCCC/C=C/CC(=O)OC`: the Potency entry is “inactive”.

In the case of `CC(C)CCCC(C)CC=O` (stereo unspecified), the Potency was 79.6 µM (active).

As to `CC(C)(C)c1ccc(C=O)cc1`, the Potency result was “inactive”.

In the case of `C1=C\CC/C=C\CC/1`, the Potency result is “inactive”.

For the compound `CCC(O)C(C)(C)C` (stereo unspecified), the Potency result was “inactive”.

For `C/C=C(\C)C(=O)OCC/C=C\CC`, the Potency entry was “inactive”.

As for `O=C(c1ccc2c(c1)C(=O)OC2=O)c1ccc2c(c1)C(=O)OC2=O`, the Potency entry was “inactive”.

With `O=C(O)c1c(Cl)ccc(Cl)c1Cl`, the Potency entry was “inactive”.

In the case of `O=C(O)CCNC(=O)c1ccccc1`, the Potency entry was “inactive”.

Regarding `NC(=O)NNC(N)=O`, the Potency entry is “inactive”.

On to `CCCCC(C)C(=O)O` (stereo unspecified), for which the Potency is 39.9 µM (active).
